# Molecular target: T1, Tyrosyl-tRNA synthetase, putative (Trypanosoma cruzi (strain CL Brener)) (UniProt Q4DSP6)
# T1 sequence (whole entry): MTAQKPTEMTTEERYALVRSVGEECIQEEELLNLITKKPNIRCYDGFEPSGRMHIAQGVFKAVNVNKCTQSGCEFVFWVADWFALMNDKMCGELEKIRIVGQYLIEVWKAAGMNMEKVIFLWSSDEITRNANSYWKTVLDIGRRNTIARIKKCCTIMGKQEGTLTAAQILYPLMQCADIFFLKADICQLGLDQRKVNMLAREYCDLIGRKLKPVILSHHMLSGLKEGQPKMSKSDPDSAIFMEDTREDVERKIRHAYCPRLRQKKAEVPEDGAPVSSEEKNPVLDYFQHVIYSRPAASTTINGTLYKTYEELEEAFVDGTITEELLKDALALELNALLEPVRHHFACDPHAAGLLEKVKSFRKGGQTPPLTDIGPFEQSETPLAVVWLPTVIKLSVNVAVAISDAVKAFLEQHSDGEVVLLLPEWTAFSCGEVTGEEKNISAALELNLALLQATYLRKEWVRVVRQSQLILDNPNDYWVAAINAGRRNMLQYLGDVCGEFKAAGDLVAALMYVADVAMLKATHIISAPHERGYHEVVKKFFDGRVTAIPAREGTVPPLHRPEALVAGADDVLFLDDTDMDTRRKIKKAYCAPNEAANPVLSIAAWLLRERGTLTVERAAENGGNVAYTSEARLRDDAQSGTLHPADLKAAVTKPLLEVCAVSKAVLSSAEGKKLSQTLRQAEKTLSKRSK
# Experiment: Trypanosoma cruzi tyrosyl tRNA synthetase (TcYRS) SOP
# Type: functional
# Design: scale not given: direction of the effect not stated beside the values
# Details: 30 µM
row,Compound,Percent Effect [%]
1,Cc1cccc2cc(CNCCCN3CCOCC3)c(=O)[nH]c12,14.3
2,CC(C)N(C)C(=O)C1=NOC2(CCN(C(=O)c3ccncc3)C2)C1 (stereo not given),6.17
3,Cc1cnn(CC(C)NCc2ccc(-n3cccn3)cc2)c1 (stereo not given),-12.7
4,Cc1nc(C)n(C2CCCN(C(=O)Cc3cccnc3)C2)n1 (stereo not given),11
5,CN(C)C(=O)CN1CCCCC1c1nc(N)ncc1-c1cccc(F)c1 (stereo not given),14.1
6,O=C(C1CC1)N1CCN(Cc2coc(-c3ccc(Cl)cc3)n2)CC1,0
7,CN(CCNC(=O)N1CCN(Cc2ccon2)CC1)C1CCCC1,8.64
8,c1csc(N2CCCN(Cc3nc(C4CC4)no3)CC2)n1,14.6
9,N#Cc1ccc(C(=O)N2CC[C@H]3[C@@H]2CCC(=O)N3c2cccnc2)cc1,12.8
10,Cc1nn(C)c(C)c1C1CCCN1C(=O)c1ccc(Cl)o1 (stereo not given),-6.1
11,Cc1nccn1-c1cc(CNC(=O)c2ccccn2)ccn1,20
12,O=C1COc2c(cccc2C(=O)N2CCCCC2Cn2cccn2)N1 (stereo not given),11.8
13,Cc1cc(C)n(CC2CCCN2CC(=O)N(C)C)n1 (stereo not given),1.24
14,CC(C)(C)C(=O)NCCc1ccn(-c2ccccc2)n1,17.7
15,CC(C)C(NC(=O)NCCNc1ccccn1)c1cccs1 (stereo not given),26.8
16,Cc1ccc(CN2CCCC3(COCCN(Cc4c[nH]nn4)C3)C2)o1 (stereo not given),10
17,CCNC(c1ccc(OC)cc1)c1cccnc1 (stereo not given),5.06
18,CCN(CC1CCCO1)C(=O)Nc1cc(OC)c(OC)cc1C (stereo not given),21.5
19,Cc1cc(C2CCCN2C(=O)c2cc3c(s2)CCC3)on1 (stereo not given),4.88
20,COc1ccccc1[C@@H]1CN(C(=O)c2csc(C)n2)C[C@H]1C(=O)O,17.9

row,Compound,Percent Effect [%]
1,CCc1ccc(CN2CCC3(CC2)CC(N2CCN(C)CC2)CO3)cc1 (stereo not given),5.13
2,Cc1ccc(C(=O)NC(C)CN2CCCC2=O)c(=O)[nH]1 (stereo not given),2.5
3,CCc1nnc2n1CCN(C(=O)c1cc3ccc(F)cc3nc1C)C2,21.9
4,CC(C)n1ccnc1C1CCN(Cc2ccc(Cl)c(F)c2)CC1,8.64
5,CC(C)c1ncc2c(n1)CN(Cc1ccc(C(N)=O)cc1)CC2,19.5
6,COc1cccc2c1ccn2CCC(=O)NCCCC(=O)O,5.13
7,CN(C(=O)c1ccccn1)c1nc2c(s1)CCc1c-2cnn1C,1.3
8,Cc1ccc2c(c1)OCCCC2NCc1nnc2n1CCCCC2 (stereo not given),6.17
9,CC(C)c1noc(CN2CCN(C(=O)c3ccccc3F)CC2)n1,18.3
10,O=C(c1ccc[nH]1)N1CCC(c2nccn2Cc2ccncc2)CC1,10
11,O=S(=O)(Nc1cnn(C2CCOCC2)c1)c1ccc(F)c(F)c1,3.85
12,CN(C)C(CNC(=O)c1cccc(-n2cnnn2)c1)c1ccccc1Cl (stereo not given),10
13,CC(O)CN1CCN(C(=O)c2ccc(Br)o2)CC1 (stereo not given),9.76
14,CC(NC1(CNC(=O)CC(C)(C)C)CCOCC1)c1ccccc1 (stereo not given),11.1
15,CC(=O)N1CC(=O)N(c2ccccc2)CC12CCN(Cc1nccs1)C2 (stereo not given),30
16,CN(C)CC1CN(Cc2csc(C3CCCC3)n2)CCO1 (stereo not given),16.1
17,Cc1cccc2nc(C(=O)N3CCC(Nc4cccnn4)CC3)cn12,9.41
18,O=C(CCNc1ncccn1)N1CCCC(n2ccnc2)C1 (stereo not given),15.2
19,CC(=O)N1CC(=O)N(c2cnn(C)c2)CC12CCN(CC1CC1)C2 (stereo not given),1.22
20,COCCNC(=O)c1cc2c(s1)CCN2C(=O)c1ccccc1,15
